According to ChEMBL document CHEMBL4513216, “Probing the Open Global Health Chemical Diversity Library for Multistage-Active Starting Points for Next-Generation Antimalarials” (ACS Infect Dis, 2020):
The whole screen tested about 68,000 compounds, of which about 2,700 (4%) showed an effect of 50% or more. For the sample, strong results were picked, then their nearest neighbours and some compounds at random.

The compounds below were run on Plasmodium berghei (assay: Screen against P. berghei liver stage (PbLuc), transformed with Luciferase, at 2uM). Settings: tested at 2 uM.
Format: functional, HepG2

Row | Compound | INHIBITION
1 | Cc1ccc(CN2CC[C@H]3CO[C@H](CN(C)Cc4ccco4)[C@H]3C2)s1 | 59.03%
2 | CCc1ccccc1OC1CN(C(=O)c2ccnc(OC)c2)C1 | 72.94%
3 | CC(Nc1ncnc2c1CCNC2)c1ccc2c(c1)CCCC2 (centres undefined) | 48.21%
4 | COCCN1C[C@@H]2CN(Cc3cccc(C)n3)C[C@@H]2C1=O | 39.92%
5 | Nc1nc2c(c(NCc3nccs3)n1)CCN(CC1CCCC1)CC2 | -1.29%
6 | COc1ccccc1Oc1ncccc1CNC(=O)[C@@H](N)[C@@H](C)O | -4.93%
7 | CCn1cc(-c2cc(-c3cc(CN(C)C)cs3)nc(N)c2C#N)c(C)n1 | 42.48%
8 | O=C(c1ccccc1)N1C[C@H]2CC[C@@H](C1)N(S(=O)(=O)c1cccnc1)C2 | -23.58%
9 | Cc1cc2c(N3CCC(N(C)Cc4cnn(C)c4)CC3)ncnc2s1 | 10.13%
10 | CC(=O)N1CCC(c2cc(Nc3ncccn3)nc(C)n2)C1 (centres undefined) | 31.98%
11 | CCCc1nc(C)cc(N2Cc3cnn(CCO)c3C2)n1 | -18.52%
12 | Cc1nc(CN)cc(N2CCC(O)(c3ccc(Cl)cc3)CC2)n1 | 59.94%
13 | CS(=O)(=O)c1nccn1Cc1ccc(F)cc1Cl | 29.43%
14 | Cc1noc(C)c1CN(C)CC(c1cccs1)N1CCOCC1 (centres undefined) | 43.7%
15 | COCCN1CC2(CCOCC2)c2cc(NC(=O)C3CC=CC3)ccc21 | 26.31%
16 | Cn1cnc2ccc(NC(=O)CCCn3cccn3)cc2c1=O | 25.61%
17 | CC(C)c1nc2c(n1C)CCN(CC(=O)Nc1nccs1)C2 | -15.91%
18 | Cc1cccc(CN2CCO[C@H]3[C@H](Oc4ccccn4)CC[C@@H]32)n1 | 64.44%
19 | COc1ccnc(N2CCN(CC(=O)N3CCC(C)CC3)CC2)n1 | 39.72%
20 | CC(C)c1nn(C)c(N(C)C)c1CNCc1ccnn1C | 32.93%
21 | Cc1[nH]c2ccccc2c1-c1ccnc(NCCN2CCCCC2)n1 | -2.21%
22 | O=C1CCC2(CCCN(C(=O)c3ccccn3)CC2)N1 (centres undefined) | 28.2%
23 | Cc1cc2n(n1)CCN(c1nc(N(C)C)nc3c1CCNC3)C2 | 15.46%
24 | O=C(CC1CC1)N[C@@H]1CN(Cc2ccccn2)C[C@@H]2CCCO[C@@H]21 | -5.84%
25 | Cc1cccc(-c2ncc(CNC(C)Cc3ccncc3)cn2)c1 (centres undefined) | 24.23%
26 | COc1ccc(CNC(=O)CCn2cc(C)cn2)cc1C | -14.47%
27 | CN(C)c1ccc(C(=O)NCCCNc2ccc(C(F)(F)F)cn2)cc1 | 25.74%

Row | Compound | INHIBITION
28 | CC(C)(C)n1ncc2c1CCCC2NCc1ccc2c(c1)OCCO2 (centres undefined) | -12.39%
29 | CC(C)Nc1nc2c(c(NC3CC3)n1)CCN(C1CCOCC1)CC2 | 4.95%
30 | O=C(N1CCc2ccccc2CC1)C1(O)Cc2ccccc2C1 | 32.93%
31 | COCCCN1CC2(CCC1=O)CCN(Cc1cc(C(C)C)no1)CC2 | 50.86%
32 | O=C(NCC1CCS(=O)(=O)C1)c1ccc(NC(=O)c2ccco2)cc1 (centres undefined) | -19.02%
33 | CCOc1ccccc1NC(=O)N(CCO)Cc1ccsc1 | 38.66%
34 | O=C(CC1CC2(CCNCC2)c2ccccc21)NCC1CC1 (centres undefined) | -1.81%
35 | Cc1cc(CN2C[C@@H]3COC[C@]3(c3nnc(C)o3)C2)no1 | -83.05%
36 | CN(Cc1cccc(C(N)=O)c1)CC1CCCN1c1cccnn1 (centres undefined) | 15.67%
37 | Cc1ccc(CN2C[C@@H](OCc3ccccn3)[C@H]3COC[C@H]32)o1 | -4.92%
38 | O=C(c1ccc(F)cc1F)N1C[C@@H](O)[C@H](N2CCOCC2)C1 | 13.51%
39 | CC(C(=O)NCc1ccnc(OC2CCCC2)c1)n1cncn1 (centres undefined) | -5.34%
40 | Cc1nsc(N2CCN(C(=O)Nc3cccc(F)c3)CC2)n1 | 45.82%
41 | CN(C)Cc1nn(C)c2c1CN(S(=O)(=O)c1ccccc1F)C2 | 32.05%
42 | COC(=O)CC(NC(=O)CCn1cccn1)c1ccc(C)cc1 (centres undefined) | 60.13%
43 | Cc1cccc(CN2CCOC3(CCCN(CC(=O)N(C)C)C3)C2)n1 (centres undefined) | -25.4%
44 | O=S(=O)(NC1=NCN(CCc2cccs2)CN1)c1ccc(Br)cc1 | 50.67%
45 | Cc1noc(-c2ccc(N3CCC(C(=O)N4CCCC4)CC3)nc2)n1 | 51.96%
46 | Cc1cc(CN(C)C(=O)NC2CCCC2)no1 | 29.12%
47 | Clc1cccc(C(CNCc2ccccn2)N2CCOCC2)c1 (centres undefined) | 20.8%
48 | CC(C)NC(=O)N1CCCC2(CCCCN2)C1 (centres undefined) | 21.75%
49 | CC(=O)N1CCN(C(=O)CN2CCCC2c2c(C)nn(C)c2C)CC1 (centres undefined) | 60.6%
50 | Cc1ncc(CN(C)C(=O)Nc2cccc(N3CCNC3=O)c2)s1 | -82.26%
51 | O=C(c1ccncc1F)N1CCc2ncnc(C3CC3)c2CC1 | 21.67%
52 | CCOc1ccc2[nH]c(=O)c(CN3CCCC3c3ccccn3)cc2c1 (centres undefined) | -97.01%
53 | Cc1cnn(CC2CCCCN2C(=O)c2cccnc2N(C)C)c1 (centres undefined) | 70.27%
54 | COc1ncnc2c1CCN(c1cc(C(F)(F)F)ncn1)CC2 | 52.08%
